Shiga inhibitor = blocks Shiga toxin action in Vero cells; Vero cells, Shiga toxin protein synthesis inhibition reporter; inhibition, % at 38.7 µM; 290,000 compounds, 9.2% hits; AID 2315; in the data active means inhibition mostly above about 28%, no sharp cut-off; inactive means mostly below about 43%; further: 0% is about no effect
Pf growth 48h = P. falciparum growth inhibition at 48 hours (one generation); P. falciparum luciferase growth in erythrocytes, 48 h; Potency, µM (highest dose often 28.7 µM), inactives show top-dose activity change, negative = inhibition, most hits filed as inhibitors; 310,000 compounds, 5.9% hits; further: potency means the concentration at half of the fitted maximal effect; on the % scale 0 is the no-effect control and ±100 the full control effect
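Luminescence readout; reporter = integrated firefly luciferase in P. falciparum. RBC culture at 2% hematocrit, 0.1% parasitemia final, 37 C/5% CO2; decreased signal taken as growth inhibition.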
Pf growth 96h = P. falciparum growth inhibition at 96 hours | P. falciparum luciferase reporter growth, 96 h | AID 504834 | Potency, µM (series often up to 28.7 µM), inactives show at the top dose activity change, negative = inhibition, hits mostly inhibitors | 320,000 compounds, 6.9% hits; further: potency means the concentration at half of the fitted maximal effect; on the % scale 0 is the no-effect control and ±100 the full control effect
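Two parasite generations (96 h, 37 C, 5% CO2) of compound exposure in infected erythrocytes (0.05% parasitemia, 2% hematocrit). Luciferase-reporter P. falciparum; decreased luminescence indicates inhibited growth, aimed at apicoplast-acting delayed death.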
NS1 inh = inhibitors of influenza NS1 protein function; Potency, µM (top dose mostly 46.1 µM), inactives show at the highest dose activity, positive = more growth; AID 2326; 270,000 compounds, 0.4% hits; calls by dose curve; further: potency means the concentration at half of the fitted maximal effect; actives are rising curves; nearly all actives have a fitted effect of over 50% in size
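Recovery from NS1-induced slow growth read by OD600 in budding yeast switched to galactose assay medium (pH 6.0, -URA) at 1:100 dilution. Compound 23 nl per well; the matching strain lacking NS1 serves as control.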
CHX counter = affects cycloheximide protein synthesis inhibition readout, counter-screen; cell reporter, cycloheximide protein synthesis inhibition counterscreen; max response, %; 300,000 compounds, 12% hits; AID 2314; in the data active means max response mostly above about 13%, no sharp cut-off; inactive means mostly below about 14%; further: read at 38.3 µM for the half of the compounds with a filed dose; 0% is about no effect
Sm TGR inh = inhibitors of Schistosoma mansoni thioredoxin glutathione reductase. Q962Y6. purified TGR, DTNB reduction, TNB absorbance 405 nm. Potency, µM (series often up to 114 µM), for the others: at the top dose activity change, negative = inhibition, most hits filed as inhibitors. 360,000 compounds, 3% hits. AID 485364; further: potency means the concentration at half of the fitted maximal effect; on the % scale 0 is the no-effect control and ±100 the full control effect; nearly all actives have a fitted effect of over 60% in size
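First, TGR (20 nM dispensed) and NADPH were mixed with compound. Second, a 15 min room-temperature incubation followed. Third, further NADPH and then DTNB were added to start the reaction. Finally, TNB absorbance was monitored kinetically.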
* marks the source's active call; other numbers are inactive results; ? = inconclusive; . = not tested or not shown; [ ] = remark or other dose. Hits are enriched below; roughly 21% of the tested compounds scored in any of these assays. Unless noted, the call rests on the fitted dose curve; in most records, active means well fitted curve in the direction sought with a large enough effect; inconclusive means small, poorly fitted or top-dose-only effect, or another doubt; inactive means no such curve, though single readings can be large; an effect the other way counts as inactive or inconclusive.

SMILES	Shiga inhibitor	Pf growth 48h	Pf growth 96h	NS1 inh	CHX counter	Sm TGR inh
CC1CCc2c(sc3ncn(CC(=O)N4CCCCC4)c(=O)c23)C1 (stereo unspecified)	20	-1%	-29%	-2%	9	25%
CCOC(=O)c1cn2nc(Oc3ccccc3)ccc2n1	93*	111%	128%	-8%	71*	9%
CCOc1ccc(NC(=O)c2ccc3[nH]c(=O)c(=O)[nH]c3c2)cc1	-3	6%	2%	-5%	-2	-8%
CN1CCN(Cc2nc3ccccc3c(=O)n2CC#N)CC1	-15	-4%	4%	1%	-1	5%
CC(=O)Nc1cccc(Oc2ccc(-c3noc(C)n3)cc2)c1	79*	208%	9%	-88%	44*	-2%
COC(=O)c1sccc1NC(=O)CNC(=O)c1ccccc1	19	18%	30%	.	12	5%
Cc1[nH]c2ccccc2c1C(=O)CSc1ccc(F)cc1	52	0%	?	1%	23*	-15%
Cn1cccc1C(=O)N/N=C/c1c(Cl)cccc1Cl	61*	.	265%	-7%	63*	8%
O=C(CCc1nnc2ccc(NCc3ccco3)nn12)Nc1ccc(F)cc1	22	-3%	22%	15%	4	?
CN1CCN(CCCN2c3ccccc3Sc3ccc(C(F)(F)F)cc32)CC1	-16	10µM*	9.3µM*	2%	-3	9%
CCC(C)NS(=O)(=O)c1ccc(OCC(=O)N2CCCCC2)cc1 (stereo unspecified)	25	.	?	3%	-2	0%
O=C(NCc1ccco1)NCC(F)(F)F	-19	10%	.	1%	-4	0%
COc1ccccc1CNCC(=O)Nc1cc(S(=O)(=O)N2CCCCCC2)ccc1Cl	-6	9.3µM*	?	-2%	5	0%
O=C(O)CCCC(=O)Nc1ccc2c(c1)oc1ccccc12	-4	8%	2%	14%	-2	3%
Cc1ccc(NC(=O)N2CCc3ccccc32)cc1C	98*	305%	48%	.	31*	6%
CN(CC1CCOCC1)C(=O)CC1C(=O)NCCN1CC(c1ccccc1)c1ccccc1 (stereo unspecified)	3	?	2%	8%	-2	?
CCOc1ccccc1OCC(=O)NC1CCCCC1	4	.	-13%	-55%	9	-3%
O=C1CN(C(=O)COc2cccc(F)c2)c2ccccc2N1	-6	-2%	?	10%	1	-12%
CCc1ccc(NC(=O)CCC(=O)Nc2nnc(C(C)C)s2)cc1	10	-5%	24%	11%	1	-8%
CCOC(=O)C1(Cc2cccc(OC)c2)CCCN(C(=O)CNC(C)=O)C1 (stereo unspecified)	.	1%	-6%	-7%	38*	0%
COc1ccc(N/C=C\C(=O)c2ccc(Br)cc2)cc1OC	27	71%	1.9µM*	-12%	28*	-5%
O=c1c(-c2ccc3c(c2)OCCO3)coc2cc(O)cc(O)c12	73*	91%	5%	-91%	37*	3%
Cc1nccn1CC(=O)N/N=C/c1ccccc1O	3	-7%	37%	1%	-1	5%
O=C(NC(Cc1cnc[nH]1)C(=O)O)c1ccccc1 (stereo unspecified)	2	5%	?	.	-2	-2%
Cc1ccc(C(O)(CCN2CCCCC2)c2ccccc2)cc1 (stereo unspecified)	-2	-16%	10%	0%	1	11µM*
SMILES	Shiga inhibitor	Pf growth 48h	Pf growth 96h	NS1 inh	CHX counter	Sm TGR inh
Cc1nc2ccccc2c(=O)n1/N=C/c1ccc(O)c(O)c1O	-7	0%	23%	3%	-3	45µM*
COc1ccccc1S(=O)(=O)Cc1ccc(C(=O)N2CCN(c3cc(Cl)ccc3C)CC2)o1	.	.	.	.	.	-7%
c1ccc(C2CC(c3ccccc3)C(c3ccccc3)N2)cc1 (stereo unspecified)	-2	-5%	9.3µM*	13%	7	11%
CN1CCN(S(=O)(=O)c2ccc(C(=O)Nc3ccccc3)cc2)CC1	63*	.	-28%	?	19*	1%
C=CCc1cccc(C2Nc3ccccc3C(=O)N2O)c1O (stereo unspecified)	-5	2%	55%	-50%	1	?
COc1ccc(Cl)cc1NC(=O)C(=O)N/N=C/c1cc(C)n(-c2ccc(C)cc2)c1C	-8	-2%	.	13%	-2	-5%
Cc1ccc(C(=O)N2CCN(C)CC2)cc1S(=O)(=O)N1CCCCC1	-10	-12%	?	-1%	-3	0%
COC(=O)c1sc(-c2ccc(C(C)(C)C)cc2)cc1NC(=O)COCC(=O)O	44*	?	-18%	14%	20*	-13%
CCSc1ncc(Cl)c(C(=O)Nc2ccc(S(=O)(=O)N3CCC(C)CC3)cc2)n1	.	.	.	.	.	3%
CN(C)NC1CCS(=O)(=O)C1 (stereo unspecified)	-2	16%	8%	9%	-2	1.6µM*
CCCc1cc2c(=O)c(-c3ccc4c(c3)OCCO4)coc2cc1OS(C)(=O)=O	45*	91%	?	13%	56*	5%
COc1ccc(CN2CCC3C=CCC(C(=O)O)C3C2=O)cc1OC (stereo unspecified)	-4	.	.	.	-4	.
COC(=O)c1cccc(NC(=O)c2ccc[n+]([O-])c2)c1	.	?	247%	27%	6	-1%
COc1ccc(-c2c3c([nH]c(=S)c2C#N)CCC3)cc1	-3	-28%	-29%	24%	-4	45µM*
COCc1nc2ccccc2n1Cc1ccc(Br)cc1	43	?	-1%[5.75 µM]	-99%	26	-2%
COc1ccccc1C1CC(c2c(-c3ccccc3)c3cc(Cl)ccc3[nH]c2=O)=NN1S(C)(=O)=O (stereo unspecified)	14	12µM*	?	26%	-3	-27%
O=c1cc(CSc2nnc(COc3cccc4ccccc34)o2)c2ccccc2[nH]1	-3	79%	12µM*	1%	1	-9%
COc1c(Cl)cccc1NC(=O)c1c(NC(=O)Cc2ccccc2)sc2c1CCCC2	2	.	.	.	9	.
CCOC(=O)C1=C(NC(=O)c2ccc(Br)o2)Nc2ccccc2N=C1	-3	1.7µM*	1.9µM*	-36%	-5	1%
Cc1cccc(/C=C/c2ccccc2)n1	.	.	.	-4%	.	.
COC(=O)C1=C(c2ccc(Cl)c(C(F)(F)F)c2)C[C@@H]2CC[C@H]1N2C(=O)NCc1ccc2c(c1)OCO2	.	?	32%	.	.	-25%
O=C(NCCN1C(=O)S/C(=C\c2ccc(Cl)cc2Cl)C1=O)C1=COCCO1	.	7%	41%	.	.	-2%
Fc1ccc(-c2nnc3ccccn23)cc1	30	-10%	-21%	.	7	-1%

Screening results from PubChem BioAssay.
